“And” between values parts separate entries of the source, which are not always exact repeats. Equal values may be shown once. Results filed as inconclusive are left out. The source holds several records for some structures; these can differ, active in one and inactive in another. The source made the active and inactive calls. The call rests on the fitted dose curve; in most records, active means well fitted curve in the direction sought with a large enough effect in the repeat runs; inconclusive means weak or mixed curves; inactive means no such curve, though single readings can be large; an effect the other way counts as inactive or inconclusive.
What was measured:
[1] = biological target: Cytochrome P450 2C19 (Homo sapiens) (UniProt P33261); test: Cytochrome P450 Family 2 Subfamily C Member 19 (CYP2C19) small molecule antagonists: luciferase reporter qHTS assay (AID 1671197); further: nearly all actives have a fitted effect of over 65% in size
Sequence of Cytochrome P450 2C19 (Homo sapiens) (P33261 whole entry, looked up): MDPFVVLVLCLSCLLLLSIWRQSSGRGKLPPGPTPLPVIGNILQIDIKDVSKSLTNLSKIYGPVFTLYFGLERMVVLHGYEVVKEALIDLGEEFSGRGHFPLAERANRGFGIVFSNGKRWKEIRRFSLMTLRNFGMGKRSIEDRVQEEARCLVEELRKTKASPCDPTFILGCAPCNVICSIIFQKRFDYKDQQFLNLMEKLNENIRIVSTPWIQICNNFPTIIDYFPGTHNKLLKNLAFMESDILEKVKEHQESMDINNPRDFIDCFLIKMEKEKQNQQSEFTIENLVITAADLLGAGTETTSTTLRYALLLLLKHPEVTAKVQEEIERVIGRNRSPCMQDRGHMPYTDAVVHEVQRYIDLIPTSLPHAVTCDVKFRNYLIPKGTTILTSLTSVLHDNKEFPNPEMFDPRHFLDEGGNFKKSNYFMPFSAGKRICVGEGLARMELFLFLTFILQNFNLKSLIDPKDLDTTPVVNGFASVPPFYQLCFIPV
Summary of the method: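 Light output is proportional to CYP2C19 activity: proluciferin substrate is converted to luciferin, then detected by a luciferin detection reagent that also stops the 1 h, 37C NADPH-driven reaction. Ketoconazole serves as positive control.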

[2] = biological target: Cytochrome P450 2C9 (Homo sapiens) (UniProt P11712); test: Cytochrome P450 Family 2 Subfamily C Member 9 (CYP2C9) small molecule antagonists: luciferase reporter qHTS assay (AID 1671198); further: nearly all actives have a fitted effect of over 50% in size
Sequence of Cytochrome P450 2C9 (Homo sapiens) (P11712 whole entry, looked up): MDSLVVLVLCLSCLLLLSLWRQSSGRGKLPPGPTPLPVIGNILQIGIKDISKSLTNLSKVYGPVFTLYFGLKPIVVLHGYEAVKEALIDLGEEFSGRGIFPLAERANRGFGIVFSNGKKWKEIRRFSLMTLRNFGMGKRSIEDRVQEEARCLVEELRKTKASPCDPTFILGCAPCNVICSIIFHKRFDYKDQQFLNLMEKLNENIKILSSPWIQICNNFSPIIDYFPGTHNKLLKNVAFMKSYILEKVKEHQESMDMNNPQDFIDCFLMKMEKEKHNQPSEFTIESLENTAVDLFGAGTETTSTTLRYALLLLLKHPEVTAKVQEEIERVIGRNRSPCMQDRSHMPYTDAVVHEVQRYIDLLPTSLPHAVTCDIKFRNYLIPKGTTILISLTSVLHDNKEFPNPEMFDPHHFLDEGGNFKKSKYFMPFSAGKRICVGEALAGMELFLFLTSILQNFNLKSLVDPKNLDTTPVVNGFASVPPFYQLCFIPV
Summary of the method: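 Enzyme-substrate mix preincubated with compound 10 min at room temperature; reaction started with NADPH regeneration solution, 1 h 37C. Luminescent luciferin product read after 20 min detection reagent.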

[3] = biological target: Cytochrome P450 1A2 (Homo sapiens) (UniProt P05177); test: Cytochrome P450 Family 1 Subfamily A Member 2 (CYP1A2) small molecule antagonists: luciferase reporter qHTS assay (AID 1671199); further: nearly all actives have a fitted effect of over 50% in size
Sequence of Cytochrome P450 1A2 (Homo sapiens) (P05177 whole entry, looked up): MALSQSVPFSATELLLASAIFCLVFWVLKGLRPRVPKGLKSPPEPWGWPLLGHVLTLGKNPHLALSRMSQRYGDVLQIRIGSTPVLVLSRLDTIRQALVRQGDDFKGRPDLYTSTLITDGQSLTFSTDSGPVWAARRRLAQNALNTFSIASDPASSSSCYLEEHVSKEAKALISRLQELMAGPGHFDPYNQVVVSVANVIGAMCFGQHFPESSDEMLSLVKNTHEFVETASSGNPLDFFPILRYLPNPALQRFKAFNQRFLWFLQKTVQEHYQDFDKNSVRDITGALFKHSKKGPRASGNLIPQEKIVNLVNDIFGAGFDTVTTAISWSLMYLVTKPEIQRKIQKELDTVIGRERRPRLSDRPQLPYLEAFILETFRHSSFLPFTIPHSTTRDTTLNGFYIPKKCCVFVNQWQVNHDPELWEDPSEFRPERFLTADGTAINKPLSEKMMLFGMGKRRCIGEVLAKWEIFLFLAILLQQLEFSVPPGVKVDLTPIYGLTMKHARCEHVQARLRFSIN
Summary of the method: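 Quantitative high-throughput format using the P450-Glo CYP1A2 system. Reaction initiated by NADPH regeneration solution, 1 h at room temperature, then stopped with detection reagent; luminescence measured 20 min later.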

[4] = biological target: Voltage-gated inwardly rectifying potassium channel KCNH2 (Homo sapiens) (UniProt Q12809); test: Human Ether-a-go-go-Related Gene (hERG) channel small molecule antagonists: fluorescence cell-based qHTS assay (AID 1671200); further: nearly all actives have a fitted effect of over 50% in size
Sequence of Voltage-gated inwardly rectifying potassium channel KCNH2 (Homo sapiens) (Q12809 whole entry, looked up): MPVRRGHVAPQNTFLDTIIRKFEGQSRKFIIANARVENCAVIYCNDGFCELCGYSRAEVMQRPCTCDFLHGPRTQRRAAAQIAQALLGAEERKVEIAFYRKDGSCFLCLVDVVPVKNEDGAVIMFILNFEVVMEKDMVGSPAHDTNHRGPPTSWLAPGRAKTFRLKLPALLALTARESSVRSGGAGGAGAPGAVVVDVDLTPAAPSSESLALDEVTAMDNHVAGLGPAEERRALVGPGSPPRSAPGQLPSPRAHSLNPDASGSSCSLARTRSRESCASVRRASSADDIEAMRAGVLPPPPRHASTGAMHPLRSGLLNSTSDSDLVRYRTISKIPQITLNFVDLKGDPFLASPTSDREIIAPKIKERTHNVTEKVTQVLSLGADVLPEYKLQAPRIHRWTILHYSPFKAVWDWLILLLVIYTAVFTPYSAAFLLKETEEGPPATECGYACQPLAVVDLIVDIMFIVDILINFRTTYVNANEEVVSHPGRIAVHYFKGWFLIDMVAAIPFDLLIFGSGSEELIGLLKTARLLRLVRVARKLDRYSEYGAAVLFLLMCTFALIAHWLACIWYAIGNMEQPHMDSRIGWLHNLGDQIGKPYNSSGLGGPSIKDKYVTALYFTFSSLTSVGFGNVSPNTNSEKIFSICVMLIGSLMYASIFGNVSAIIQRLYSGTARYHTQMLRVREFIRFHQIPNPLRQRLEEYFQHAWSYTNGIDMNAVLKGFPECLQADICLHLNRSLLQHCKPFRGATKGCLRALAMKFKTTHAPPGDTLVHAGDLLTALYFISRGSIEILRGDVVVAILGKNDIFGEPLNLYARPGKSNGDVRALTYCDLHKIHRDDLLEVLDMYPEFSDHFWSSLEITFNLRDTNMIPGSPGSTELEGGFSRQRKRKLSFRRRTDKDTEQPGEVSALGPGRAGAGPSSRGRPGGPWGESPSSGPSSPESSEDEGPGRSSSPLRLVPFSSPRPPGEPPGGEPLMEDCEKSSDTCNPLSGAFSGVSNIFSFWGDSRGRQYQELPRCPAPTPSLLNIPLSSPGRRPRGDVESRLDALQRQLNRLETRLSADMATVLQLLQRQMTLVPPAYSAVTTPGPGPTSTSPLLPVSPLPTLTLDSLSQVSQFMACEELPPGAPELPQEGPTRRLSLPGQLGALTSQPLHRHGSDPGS
Summary of the method: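 U2OS cells expressing the channel were plated at 1000 cells/well, incubated overnight at 37 C, then loaded with FluxOR II thallium-sensitive dye for 1 h at room temperature in the dark, with a further 10 min at room temperature before stimulation.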

[5] = biological target: Cytochrome P450 3A4 (Homo sapiens) (UniProt P08684); test: Cytochrome P450 Family 3 Subfamily A Member 4 (CYP3A4) small molecule antagonists: luciferase reporter qHTS assay (AID 1671201); further: nearly all actives have a fitted effect of over 50% in size
Sequence of Cytochrome P450 3A4 (Homo sapiens) (P08684 whole entry, looked up): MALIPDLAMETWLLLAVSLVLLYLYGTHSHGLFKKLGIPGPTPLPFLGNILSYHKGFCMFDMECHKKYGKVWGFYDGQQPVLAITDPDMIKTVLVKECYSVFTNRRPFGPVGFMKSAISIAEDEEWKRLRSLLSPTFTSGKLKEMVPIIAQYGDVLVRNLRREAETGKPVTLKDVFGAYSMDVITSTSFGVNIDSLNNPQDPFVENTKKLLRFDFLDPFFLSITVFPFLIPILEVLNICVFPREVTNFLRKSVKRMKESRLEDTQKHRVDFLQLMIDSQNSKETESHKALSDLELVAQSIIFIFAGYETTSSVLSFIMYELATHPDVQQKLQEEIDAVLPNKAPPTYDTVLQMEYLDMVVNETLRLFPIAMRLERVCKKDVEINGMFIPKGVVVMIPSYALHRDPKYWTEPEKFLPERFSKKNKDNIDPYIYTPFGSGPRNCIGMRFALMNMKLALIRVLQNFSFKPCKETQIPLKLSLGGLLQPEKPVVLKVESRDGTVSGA
Summary of the method: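 P450-Glo CYP3A4 system with proluciferin substrate; compounds preincubated 10 min RT with enzyme-substrate mix, then NADPH regeneration added for 1 h RT. Detection reagent 20 min, luminescence read as relative luminescence units.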
Potency means the concentration at half of the fitted maximal effect.

Structure (SMILES)	Potency [1]	Potency [2]	Potency [3]	Potency [4]	Potency [5]
CC(C)(C)CC(C)(C)c1ccc(O)c(Cc2ccc(Cl)cc2Cl)c1	1.74 µM (active)	5.49 µM (active)	15.5 µM (active)	inactive	
O=C(N/N=C/c1ccccc1O)c1ccncc1	4.9 µM (active)	2.19 µM (active)	0.575 µM (active)	inactive	
CN(C)C(=O)C1(N2CCCCC2)CCN(CC[C@@]2(c3ccc(Cl)c(Cl)c3)CN(C(=O)c3ccccc3)CCO2)CC1	1.67 µM (active)	37.3 µM (active)	inactive	11.5 µM (active)	0.744 µM (active)
[Cl][Bi]([Cl])([c]1ccccc1)([c]1ccccc1)[c]1ccccc1	0.445 µM (active)	1.12 µM (active)	19.9 µM (active)	13.7 µM (active)	8.88 µM (active)
CC[C@@]1(O)C(=O)OCc2c1cc1n(c2=O)Cc2cc3c(CN(C)C)c(O)ccc3nc2-1	inactive	inactive	inactive	inactive	
CN1CCC(Nc2ncc3ncnc(Nc4ccc(F)c(Cl)c4)c3n2)CC1	inactive	inactive	inactive	inactive	inactive
CCCC1O[C@@H]2C[C@H]3[C@@H]4CCC5=CC(=O)C=C[C@]5(C)[C@H]4[C@@H](O)C[C@]3(C)[C@]2(C(=O)CO)O1 (stereo partly drawn)	39.9 µM (active) and inactive	39.9 µM (active) and 35.6 µM (active)	inactive	inactive	
O=CC=C(c1ccccc1)c1ccccc1	18 µM (active)	20.2 µM (active)	20.2 µM (active)	39.2 µM (active)	inactive
O=c1[nH]sc2cc(Cl)ccc12	inactive	13.8 µM (active)	24.5 µM (active)	inactive	
O=C(Nc1ccc(Oc2ccc(Cl)cc2)c(Cl)c1)c1cc(I)cc(I)c1O	inactive	38.9 µM (active)	inactive	inactive	inactive
CC(C)CCCCCCCCCCCCCCC(=O)O	inactive	inactive	inactive	inactive	inactive
Clc1ccc2nsnc2c1NC1=NCCN1	inactive	inactive	inactive	inactive	inactive
O=c1c(-c2ccccc2)c1-c1ccccc1	7.76 µM (active)	17.4 µM (active)	1.15 µM (active)	inactive	
O=C(NOCC1CC1)c1ccc(F)c(F)c1Nc1ccc(I)cc1Cl	0.246 µM (active)	0.55 µM (active)	15.5 µM (active)	inactive	
c1cc(C(c2ccc(OCC3CO3)cc2)c2ccc(OCC3CO3)cc2)ccc1OCC1CO1 (stereo not drawn)	56.4 µM (active)	20 µM (active)	inactive	inactive	7.96 µM (active)
CCOc1ccc2nc3cc(N)ccc3c(N)c2c1	inactive	inactive	0.871 µM (active)	inactive	inactive
CCCCCCCCCOC(=O)c1ccc(O)cc1	1.97 µM (active)	6.24 µM (active)	27.9 µM (active)	inactive	39.4 µM (active)
Nc1ccc(N)c2ccccc12	3.17 µM (active)	3.99 µM (active)	2.52 µM (active)	inactive	3.55 µM (active)
NNC(=O)c1cccc(C(=O)NN)c1	inactive	35.6 µM (active)	10 µM (active)	inactive	3.99 µM (active)

Structure (SMILES)	Potency [1]	Potency [2]	Potency [3]	Potency [4]	Potency [5]
Cc1cccc(CN2CCN(C(c3ccccc3)c3ccc(Cl)cc3)CC2)c1 (stereo not drawn)	8.71 µM (active)	13.8 µM (active)	inactive	2.39 µM (active)	
Nc1c2ccccc2nc2ccccc12	inactive	inactive	1.25 µM (active) and 2.45 µM (active)	inactive	inactive
CCCCCOc1ccccc1/C(=C\SC)n1ccnc1	1.1 µM (active)	5.49 µM (active)	2.29 µM (active)	15.1 µM (active)	
Cc1cccc(S(=O)(=O)O)c1C	inactive	inactive	inactive	inactive	inactive
OCCN1CCN(CC/C=C2/c3ccccc3Sc3ccc(C(F)(F)F)cc32)CC1	34.7 µM (active)	inactive	19.5 µM (active)	2.13 µM (active)	
CCOC(=O)/C=C(C)/C=C/C=C(C)/C=C/c1c(C)cc(OC)c(C)c1C	11 µM (active)	6.17 µM (active)	24.5 µM (active)	inactive	
CNc1ccc(O)cc1	15.9 µM (active)	22.4 µM (active)	63.2 µM (active)	inactive	25.1 µM (active)
C/C(=C(/OCCOc1ccc(Cl)cc1)c1ccc(Cl)cc1Cl)n1ccnc1	0.776 µM (active)	0.871 µM (active)	2.29 µM (active)	6.74 µM (active)	
O=Cc1cc(O)ccc1Br	36.1 µM (active)	45.4 µM (active)	36.1 µM (active)	inactive	inactive
O=C(c1ccc(O)cc1O)c1ccc(O)cc1O	28.3 µM (active) and 22.4 µM (active)	inactive	12.6 µM (active) and 11.2 µM (active)	inactive	5.03 µM (active) and 8.94 µM (active)
Cc1cc(CCN2CCN(c3nsc4ccccc34)CC2)cc2c1NC(=O)CC2(C)C	71 µM (active)	39.9 µM (active)	35.6 µM (active)	21.9 µM (active)	17.8 µM (active)
C=C(C)C(=O)OCC[N+](C)(C)C	inactive	inactive	15.8 µM (active)	inactive	inactive
COc1ccc(-c2ccc3cc(C(=O)O)ccc3c2)cc1C12CC3CC(CC(C3)C1)C2	inactive	inactive	inactive	inactive	inactive
Cc1cc(N)c(S(=O)(=O)O)cc1Cl	inactive	28.6 µM (active)	inactive	inactive	inactive
Oc1ccc2cc(SSc3ccc4cc(O)ccc4c3)ccc2c1	35.6 µM (active)	71.1 µM (active) and 39.9 µM (active)	63.4 µM (active) and 63.3 µM (active)	inactive	14.2 µM (active) and 31.7 µM (active)
CCCCCCCC[P+](CCCCCCCC)(CCCCCCCC)CCCCCCCC	7.06 µM (active)	22.3 µM (active)	39.7 µM (active)	0.154 µM (active)	0.445 µM (active)
O=C1CCCc2c1cc1ccc3cccc4ccc2c1c34	18.1 µM (active)	5.71 µM (active)	0.321 µM (active)	inactive	9.05 µM (active)
Cc1cc(=O)oc2cc(N(C)C)ccc12	79.6 µM (active)	44.8 µM (active)	6.33 µM (active)	inactive	25.2 µM (active)
O=c1cccccc1O	inactive	inactive	inactive	inactive	inactive

Structure (SMILES)	Potency [1]	Potency [2]	Potency [3]	Potency [4]	Potency [5]
CSc1ccc(/C=C2/C(C)=C(CC(=O)O)c3cc(F)ccc32)cc1	17.4 µM (active)	24.5 µM (active)	15.5 µM (active)	inactive	inactive
CCCCc1oc2ccc(NS(C)(=O)=O)cc2c1C(=O)c1ccc(OCCCN(CCCC)CCCC)cc1	9.77 µM (active)	34.7 µM (active)	inactive	0.848 µM (active)	inactive
NC(=O)NS(=O)(=O)c1ccc(N)cc1	inactive	inactive	inactive	inactive	inactive
CN(C)c1ccc(C2(c3ccc(N(C)C)cc3)OC(=O)c3cc(N(C)C)ccc32)cc1	1.41 µM (active)	3.16 µM (active)	inactive	inactive	2 µM (active)
CC(C)(C)c1ccc(C(=O)O)cc1	inactive	inactive	inactive	inactive	inactive
CN(C)c1ccc(SC#N)cc1	35.6 µM (active)	17.8 µM (active)	5.64 µM (active)	inactive	inactive
CN(C)[C@@H]1C(=O)C(C(N)=O)=C(O)[C@@]2(O)C(=O)C3=C(O)c4c(O)cccc4C[C@H]3C[C@@H]12	inactive	inactive	inactive	inactive	inactive
Cc1cccc2c1cc1ccc3cccc4ccc2c1c34	inactive	inactive	0.205 µM (active)	inactive	inactive
N=C1C=CC(=C(c2ccc(N)cc2)c2ccc(N)cc2)C=C1	39.9 µM (active)	39.9 µM (active)	35.6 µM (active)	inactive	12.6 µM (active)
O=c1[nH]sc2ccccc12	inactive	31.7 µM (active)	31.7 µM (active)	49 µM (active)	39.9 µM (active)
NNc1nc(-c2ccccc2)cs1	9.19 µM (active)	9.19 µM (active)	0.651 µM (active)	inactive	5.8 µM (active)
Nc1ccccc1O	19.7 µM (active)	27.9 µM (active)	15.7 µM (active)	inactive	31.3 µM (active)
OCCCCCCCCCCCCBr	inactive	inactive	40.5 µM (active)	inactive	inactive
Cc1[nH]nc2c1N=C(c1ccccc1Cl)c1cc([N+](=O)[O-])ccc1N2	17.8 µM (active)	15.9 µM (active)	63.3 µM (active)	8.71 µM (active)	3.99 µM (active)
COc1c(C)c2c(c(O)c1C/C=C(\C)CCC(=O)O)C(=O)OC2	inactive	inactive	inactive	inactive	inactive
CCCCCCCCCCCCCCCCCC[N+](C)(C)Cc1ccccc1	56.9 µM (active)	40.3 µM (active)	80.4 µM (active)	2.78 µM (active)	40.3 µM (active)
O=C(Nc1cccc(C(F)(F)F)c1)c1cc(Br)cc(Br)c1O	56.4 µM (active)	14.2 µM (active)	56.4 µM (active)	inactive	22.4 µM (active)
O=S1(=O)CC(Cl)(Cl)C(Cl)(Cl)C1	35.6 µM (active)	22.4 µM (active)	22.4 µM (active)	inactive	25.2 µM (active)
C/C=C(\C)C(=O)OCc1ccccc1	inactive	inactive	35.6 µM (active)	inactive	inactive
